# Shown are actives, neighbours in structure and some others; about 3.4% of the full set was active somewhere.
# m-calpain inh: blocks pig calpain II enzyme activity; purified calpain II, fluorogenic peptide substrate, 30 min; AID 1236; inhibition, % at 16 µM; 0.37% of 220,000 active;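 active means inhibition above about 50%, limit read from the data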
# Mcl-1 Bim block: human Bim-Mcl-1 interaction inhibition; Q07820; Bead-based flow cytometry, Bim peptide-Mcl-1 binding; inhibition, % at 10 µM; 0.1% of 190,000 active; in the data active means inhibition above about 40%;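 further: 0% = no compound tracer wells and 100% = peptide blocker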
# Target sequence (Q07820 whole entry, looked up): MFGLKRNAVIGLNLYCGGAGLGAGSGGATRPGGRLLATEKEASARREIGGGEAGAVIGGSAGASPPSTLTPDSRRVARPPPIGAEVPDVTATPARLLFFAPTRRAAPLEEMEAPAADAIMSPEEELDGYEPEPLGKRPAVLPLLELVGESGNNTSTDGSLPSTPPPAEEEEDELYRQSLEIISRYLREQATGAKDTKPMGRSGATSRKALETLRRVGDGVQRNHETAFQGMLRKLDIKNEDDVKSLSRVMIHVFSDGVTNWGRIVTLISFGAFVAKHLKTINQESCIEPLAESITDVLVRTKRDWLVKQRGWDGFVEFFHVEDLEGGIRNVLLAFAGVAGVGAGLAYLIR
# NCF1 inh: p47phox (human) inhibition; inhibition, % at 24.7 µM; 0.53% of 220,000 active; p47phox/p22phox peptide binding, fluorescence polarization, 2 h; P14598;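 active means inhibition above about 30%, limit read from the data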;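 further: 0% = p47phox with labelled peptide and 100% = labelled peptide alone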
# 14-3-3 Bad PPI: disrupts binding of bovine 14-3-3 zeta to phospho-Bad peptide | inhibition, % at 21.7 µM | 0.71% of 220,000 active | P63103 | TR-FRET 14-3-3zeta/Dy647-pBad peptide displacement, 1 h;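 active means inhibition above about 70%, limit read from the data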;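 further: 0% = full 14-3-3 plus peptide FRET controls and 100% = background without 14-3-3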
# Mcl1 Bid PPI: Mcl-1/Bid interaction inhibition; 0.97% of 220,000 active; TR-FRET Mcl-1/Bid-Dy647 peptide binding, 1536-well; Q07820; inhibition, % at 21.7 µM; AID 1021;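 active means compounds that cut the binding signal by more than half at the single screening dose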;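 further: His-tagged Mcl-1 with europium anti-His antibody binding Bid BH3 peptide; 0% = Mcl-1 plus peptide wells and 100% = peptide-only wells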
# Mcl1 Noxa PPI: Mcl-1/Noxa interaction inhibition | 1.5% of 220,000 active | AID 1022 | inhibition, % at 21.7 µM | TR-FRET Mcl-1/Noxa peptide binding, 2 h;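 active means compounds that cut the protein-peptide binding signal by more than 50% relative to plate controls in a single-dose test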;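 further: His-tagged Mcl-1 with rhodamine Noxa BH3 peptide and terbium anti-His antibody; 0% = Mcl-1 plus Noxa peptide wells and 100% = peptide-only wells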
# The depositor's hits bear a star; i = inactive; / = no result given; + = active, no number; [ ] = dose if it differs, or a comment.
SMILES,m-calpain inh,Mcl-1 Bim block,NCF1 inh,14-3-3 Bad PPI,Mcl1 Bid PPI,Mcl1 Noxa PPI
CCOC(=O)N1CCc2c(sc3nc4n(c(=O)c23)N=C(c2ccc(OC)cc2)CS4)C1,-18,/,38*,27,6,11
CC1=CC(C)(C)Nc2ccccc21,9,-1,13,48,28,67*
O=C(Nc1nnc(-c2ccccc2F)s1)c1cccnc1,-24,-3,73*,-10,2,6
Cc1ccccc1OCc1nnc(SCC(=O)NCc2ccco2)n1C,-25,3,+,-13,-5,8
CCO[C@@H]1OC(C(=O)NCc2nc3ccccc3[nH]2)=C[C@H](C)[C@H]1CCCO,6,0,45*,-11,1,10
Cc1cc(C)c(N)c(C(=O)O)c1,-157,/,-9,58,61*,13
Cc1nn(C)cc1C(C(=O)NC1CCCCC1)N(Cc1ccc(F)cc1)C(=O)c1cnccn1 (stereo unspecified),19,-1,10,1,-13,5
COc1cc(/C=C2/SC(=Nc3ccc(O)cc3)NC2=O)cc(OC)c1O,4,15,-123,1,-51,51*
C/C(=N\NC(=O)c1cccc(S(=O)(=O)Nc2ccccc2Cl)c1)c1ccc(-n2ccnc2)cc1,-117,0,-8,7,-36,16
COc1ccc(C2CC(c3ccc(Br)cc3)Nc3nc(N)nn32)cc1 (stereo unspecified),-16,-2,-5,9,-54,-9
N=C1/C(=C/c2cccn2Cc2ccc(Cl)cc2)C(=O)N=C2SC=CN12,-18,-1,22,25,54*,36
OCC1(CCOc2ccccc2)CCN(C2Cc3ccccc3C2)CC1,-47,-2,5,-19,-29,12
COC(=O)C1=C(C(=O)OC)C(c2cc(Br)ccc2O)c2sc(=O)[nH]c2S1 (stereo unspecified),-7,-1,-19,-11,7,87*
COc1ccccc1N1CCN(C(c2cccs2)C(C)NC(=O)c2ccco2)CC1 (stereo unspecified),-22,/,-12,-7,-22,15
CC1=NOC(=O)/C1=C\c1ccc(-c2ccc(Br)cc2C(=O)O)o1,23,0,-10,9,-115,16
O=C(CN1CCCCCC1)NCCc1ccc(F)cc1,-23,-4,-8,75*,44,7
Cc1ccc(NC(=O)c2ccc(N/N=C/c3cccc(O)c3)c([N+](=O)[O-])c2)cc1,30,0,-150,2,-5,35
Cc1ccc(OCC(=O)NC(=S)Nc2cccc(NC(=O)c3ccccc3)c2)cc1,-6,-2,-9,-5,-21,13
COc1cc([N+](=O)[O-])cc(/C=N\NC(=O)C2COc3ccccc3O2)c1O (stereo unspecified),1,/,-8,-24,-115,-66
Cc1cccc(C(=O)N[C@H](C(=O)Nc2ccc(C)c(S(=O)(=O)N(C)C)c2)C(C)C)c1,-11,-5,-14,-15,-4,18
Cc1ccccc1NC(=O)CSc1nc(O)cc(=O)n1C,-14,/,-105,-1,-46,-8
Cc1noc(NS(=O)(=O)c2ccc(NC(=O)CCN3C(=O)c4ccccc4C3=O)cc2)c1C,25,-2,-9,-6,-14,-2
Cc1cc(C2N=C(N)Nc3nc4ccccc4n32)c(C)n1-c1ccccc1Cl (stereo unspecified),-104,1,41*,14,-23,-25
COCCNC(=O)c1cc(Sc2nnc(C)s2)nc2ccccc12,-14,/,-2,-2,-7,0
C=C(C(=O)c1ccccc1)C(C(=C)C(=O)c1ccccc1)c1ccc(OC)cc1,16,/,-4,9,69*,7
COc1ccc2c(c1)CC(C1(O)C(=O)N(C)c3ccccc31)C2=O (stereo unspecified),-33,-2,4,74*,-3,-11
O=C(CSc1nc2c(cnn2-c2ccc(F)cc2)c(=O)[nH]1)N1CCCc2ccccc21,-47,0,-3,23,94*,-1
COc1cc(Cc2ccc(N)c(OC)c2)ccc1N,-21,-2,-4,-4,-14,19
C/C(CC(=O)Nc1ccc(Cl)cc1)=N\NC(=O)C(=O)N1CCCCC1,24,-1,-6,-5,-37,12
CC1(OC(=O)C2CCCC2)C(=O)C=C2C=C(c3ccsc3)N(C3CC3)C=C2C1=O (stereo unspecified),-24,/,3,-6,-90,-9
